Measurements reported in PubChem BioAssay AID588689 (Southern Research Specialized Biocontainment Screening …, 2011).
About 1,000 (0.29%) of roughly 340,000 compounds were called active. Cut-off read from the data, not from the text of the source: inconclusive = inhibition above about 29% without an active follow-up result; inactive = below that. A selection follows. Measured potencies and affinities stand elsewhere.

Target: Genome polyprotein (Dengue virus type 2 (strain 16681-PDK53)) (UniProt P29991)
Assay: Dengue-2 NS5 methyltransferase inhibitors, primary screen, biochemical, confirmation dose response (AID 588689)
Details: Dengue-2 NS5 methyltransferase capping enzyme assay, at 25 µM, stronger effect = higher value
[1] = measured here: pilot screen replicate inhibition

Structure (SMILES) | inhibition | inhibition [1]
Cc1ccc(NC2CCCN(C(=O)c3cn4cc(Cl)ccc4n3)C2)cc1C (stereo not drawn) | 3.88% (inactive) | 
COc1ccccc1N1CCN(CC(=O)Nc2ccc(CN3CCCCC3)cc2)CC1 | -7.05% (inactive) | 
CC1=C(C#N)C(c2ccc(O)cc2)C2=C(CCCC2=O)N1 (stereo not drawn) | 0% (inactive) | 
COc1ccc2cc(C3(C)NC(=O)N(CC(=O)NCCC4=CCCCC4)C3=O)ccc2c1 (stereo not drawn) | -6.89% (inactive) | -2.13%
Cc1cc(C)cc(NC(=S)NC2CC3CCCC(C2)N3C2CC2)c1 (stereo not drawn) | -10.8% (inactive) | 
Cc1cc(C(F)(F)F)nn1CC(=O)N1CCOCC1 | -2.05% (inactive) | 
CCN1C(=O)C(=O)N(CC(=O)Nc2cccc(C(F)(F)F)c2)C1=O | 6.2% (inactive) | 
O=C(CN1C(=O)/C(=C2\SC(=S)N(C3CCS(=O)(=O)C3)C2=O)c2ccccc21)Nc1ccccc1 (stereo not drawn) | -1.82% (inactive) | 
CC(=O)N1C(=S)NC(=O)/C1=C1/C(=O)N(CC(=O)Nc2cccc(C)c2)c2ccccc21 | -2.91% (inactive) | 
O=C(CN1C(=O)CNC1=O)Nc1cccc(C(F)(F)F)c1 | -1.61% (inactive) | 
COc1ccc(NC(=O)CN2C(=O)/C(=C3\SC(=S)N(CCC(=O)O)C3=O)c3ccccc32)cc1 | 2.68% (inactive) | 
Cc1cccc(NC(=O)CN2C(=O)/C(=C3\SC(=S)N(CC4CCCO4)C3=O)c3ccccc32)c1 (stereo not drawn) | -5.35% (inactive) | 
CCO[C@H]1OC(C(=O)O)=C[C@@H](c2cn(C(C)=O)c3ccccc23)[C@@H]1CCCO | -0.8% (inactive) | 
Cc1ccccc1C(=O)NCCNC(=O)c1ccccn1 | 4.99% (inactive) | 
O=C(CSc1ccc(F)cc1)Nc1ccc(N2CCOCC2)c(Cl)c1 | -4.54% (inactive) | 
CC(=O)N1CCN(CC(=O)Nc2ccccc2C(=O)NCc2ccc(C)cc2)CC1 | -0.89% (inactive) | 
Cc1ccc(OCC(=O)OCC(=O)Nc2ccc3c(c2)OCO3)cc1C | -3.82% (inactive) | 
Cc1cc(C(=O)OCC(=O)NCc2ccc(Cl)cc2Cl)c(C)o1 | -0.73% (inactive) | 
Clc1ccc(CN2CCSCC2)c(Cl)c1 | -3.29% (inactive) | 2.1%
C=C(C)c1cccc(C(C)(C)NC(=O)N2CCCC(C)C2)c1 (stereo not drawn) | -4.84% (inactive) | 
Cc1cc(=O)[nH]c(N/N=C/c2cc(C)n(CC(F)(F)F)c2C)n1 | 1.74% (inactive) | 
CC1CCN(C(=S)c2cn(Cc3ccc(F)cc3)c3ccccc23)CC1 | -6.61% (inactive) | 
COCCN(C(=O)c1csnn1)C(C(=O)NC(C)(C)C)c1cccc(OC)c1 (stereo not drawn) | 0% (inactive) | 

Structure (SMILES) | inhibition | inhibition [1]
O=[N+]([O-])c1cc(F)c(N2CCCCC2)cc1N1CCOCC1 | -8.91% (inactive) | 
N#Cc1cc(N2CCCCC2)c([N+](=O)[O-])cc1C#N | -5.36% (inactive) | 
O=C(NCc1ccccc1Cl)C(=O)NCC1OCCN1S(=O)(=O)c1ccc(F)cc1 (stereo not drawn) | -4.82% (inactive) | 
CCc1ccc2c(c1)C(=O)C(=O)N2CCS(=O)(=O)c1ccccc1 | -11.6% (inactive) | 
COc1ccc(/C=C2\SC(=S)N(C(Cc3ccccc3)C(=O)O)C2=O)cc1 (stereo not drawn) | 20.7% (inactive) | 
O=C(O)C(Cc1ccccc1)N1C(=O)/C(=C/c2ccccc2)SC1=S (stereo not drawn) | 15.5% (inactive) | 
O=C(O)C(Cc1ccccc1)N1C(=O)/C(=C/c2cccnc2)SC1=S (stereo not drawn) | 8.37% (inactive) | 
COc1cccc(/C=C2/SC(=S)N(CCCC(=O)Nc3ccc(O)cc3)C2=O)c1 | -5.15% (inactive) | 
COc1cc2c(=O)[nH]c3cc([N+](=O)[O-])ccc3c2cc1[N+](=O)[O-] | 8.05% (inactive) | 
CCC(=O)Nc1nnc(Cc2ccccc2)s1 | 1.61% (inactive) | 
CCN(CC)CCN1C(=O)C(=O)/C(=C(/O)c2ccc(S(=O)(=O)N3CCOCC3)cc2)C1c1ccc(Cl)cc1 (stereo not drawn) | -6.64% (inactive) | 
O=S(=O)(Nc1cccc2ccccc12)c1cccs1 | -1.29% (inactive) | 
COc1ccccc1NS(=O)(=O)c1cccs1 | 0% (inactive) | 
O=C(CN1C(=O)/C(=C\c2cccc(Br)c2)Oc2ccccc21)NCCCN1CCOCC1 | 0.88% (inactive) | 
O=C1/C(=C\c2cccc([N+](=O)[O-])c2O)SC(=S)N1Cc1ccccc1 | 32.5% (inactive) | 
CCN1C(=O)C(=Cc2cccc(OC)c2Oc2ccc([N+](=O)[O-])cc2[N+](=O)[O-])SC1=S | -1.31% (inactive) | 
Cc1cc(NC(=O)CN2C(=O)/C(=C/c3ccccc3F)SC2=S)no1 | 2.68% (inactive) | 
O=C(CN1C(=O)/C(=C/c2cccc(Br)c2)SC1=S)N1CCCC1 | -5.1% (inactive) | 
O=C(CCCN1C(=O)/C(=C/c2ccccc2Cl)SC1=S)NNC(=O)c1ccccc1 | 8.33% (inactive) | 
O/N=C/c1cc(Br)ccc1OCc1ccccc1F | 8.73% (inactive) | 
CN1CCN(c2ccc(NS(=O)(=O)c3ccc(Cl)cc3)cn2)CC1 | -7.03% (inactive) | 
Cc1nnc(NC(=O)CC23CC4CC(CC(C4)C2)C3)s1 | -6.26% (inactive) | 
O=C(Nc1ccc2c(c1)OCO2)C1CCN(S(=O)(=O)c2cccc3cccnc23)CC1 | 2.93% (inactive) | 

Structure (SMILES) | inhibition | inhibition [1]
CCCOc1ccc(/C=C/C(=O)OCC(=O)N(C)c2c(N)n(Cc3ccccc3)c(=O)[nH]c2=O)cc1OCC | 3.69% (inactive) | 
CC(C)N(O)C(=O)NC(C)(C)C | 0% (inactive) | 
COc1ccc(NC2=CC(=O)N(C)C2=O)cc1 | -10.2% (inactive) | 
COc1ccc(C(=O)Nc2cccc(-c3ccc4nncn4n3)c2)cc1OC | 2.3% (inactive) | 
Cc1c(N=C/C=C2\N(C)c3ccccc3C2(C)C)c(=O)n(-c2ccccc2)n1C | -3.46% (inactive) | 
CCc1cc(=O)oc2c3c(cc(OCC(=O)NCCCn4ccnc4)c12)OC(C)(C)CC3 | -1.45% (inactive) | 
OCC[C@H]1C[C@H](O)[C@@H](O)[C@]2(OCCc3ccccc32)O1 | -1.2% (inactive) | 
CCOc1cc(CNc2ccc(S(N)(=O)=O)cc2)cc(Cl)c1OC | 3.64% (inactive) | 
COc1cc(CNc2ccc(N3CCCC3)cc2)cc(Cl)c1OC | 13.9% (inactive) | 
CCOc1c(Cl)cc(CNc2ccc(S(N)(=O)=O)cc2)cc1OC | -1.46% (inactive) | 
COc1cc(CNc2ccc(S(N)(=O)=O)cc2)ccc1OCc1ccccc1F | -6.36% (inactive) | 
COc1cc(CNc2ccc(N3CCCC3)cc2)ccc1OCc1ccccc1 | 12.3% (inactive) | 
CCOc1c(Br)cc(CNc2ccc(N3CCOCC3)cc2)cc1OC | 70.4% (inactive) | 
Cc1nn(C)c(Cl)c1CN1CCCC(CCC(=O)NCc2ccccc2F)C1 (stereo not drawn) | 0% (inactive) | 
CCN1C(=O)[C@@H]2[C@@H](c3ccc(-c4ccc(OC)cc4)c(OC)c3)N3CCCC[C@@]3(C(=O)OC)[C@@H]2C1=O | 17.5% (inactive) | 
CCN1CCN(C(=O)CCc2nnc(CCc3c[nH]c4ccccc34)o2)[C@@H](C)C1=O | -13.8% (inactive) | 
CN(C(=O)CSc1nnc(-c2cccnc2)n1-c1ccccc1F)C1CCS(=O)(=O)C1 (stereo not drawn) | 5.09% (inactive) | 
CC(=O)C1=C(c2ccc(Br)cc2)C(=O)c2ccccc2C1=O | 35% (inactive) | 
O=C(C1=C(c2ccccc2)C(=O)c2ccccc2C1=O)c1ccccc1 | 3.59% (inactive) | 
Nc1ccc(NC(=O)c2ccccc2)c2c1C(=O)c1ccccc1C2=O | 3.24% (inactive) | 
COc1cc(NS(=O)(=O)c2ccc(C)cc2)c2c(c1N)C(=O)c1ccccc1C2=O | 9.7% (inactive) | 
Cc1cc(C)cc(NC2=C(N)C(=O)c3ccccc3C2=O)c1 | 13% (inactive) | 
Nc1ccccc1NC(=O)c1ccccc1 | 3.27% (inactive) | 

Structure (SMILES) | inhibition | inhibition [1]
O=C(NCCc1nc2ccccc2[nH]1)/C(=C/c1ccc2c(c1)OCO2)NC(=O)c1ccc(Cl)cc1Cl | -5.82% (inactive) | 
CCCCNC(=O)COC(=O)c1c2c(nc3ccccc13)CCC2 | 4.4% (inactive) | 
Cn1ccnc1C1CCCCN1C(=O)c1cc(COc2ccc(F)cc2F)on1 (stereo not drawn) | 1.47% (inactive) | 
Cc1cccc(C)c1N1C(=O)C(Cl)=C(N2CCCC2)C1=O | -10.8% (inactive) | 
O=C1C(Cl)=C(N2CCOCC2)C(=O)N1CCc1ccccc1 | -0.8% (inactive) | 
CC(C)c1ccc(S(=O)(=O)Nc2ccc(N3CCOCC3)cc2)cc1 | -9.76% (inactive) | 
CN1CCN(C2=C(Cl)C(=O)N(c3ccc(Cl)cc3)C2=O)CC1 | 14.2% (inactive) | 
CN(C)C1=C(Cl)C(=O)N(c2ccc(Cl)c(Cl)c2)C1=O | 26.8% (inactive) | 
O=C1C(Cl)=C(N2CCN(Cc3ccccc3)CC2)C(=O)N1c1ccccc1 | 67.7% (inactive) | 
Cc1ccc(N2C(=O)C(Cl)=C(N3CCCCCC3)C2=O)cc1 | -6.21% (inactive) | 
O=C(Nc1cccc(-n2cccn2)c1)C1CCCN(Cc2cc3ccccc3[nH]2)C1 (stereo not drawn) | -16.8% (inactive) | 
COc1ccc(N2CCN(C3CCCN(C(=O)CN4CCCC4=O)C3)CC2)cc1 (stereo not drawn) | -4.52% (inactive) | 
COCCCN1Cc2cccc(C(=O)O)c2C1=O | -4.84% (inactive) | 
O=C(CCCc1nc(-c2ccc(Cl)cc2)no1)NCC1CCCO1 (stereo not drawn) | 1.63% (inactive) | 
CC1(C)CC(=O)C(C2=NC3(CCCCC3)Cc3ccccc32)=C(O)C1 | 2.33% (inactive) | 
C=C(C1=CCN(S(=O)C(C)(C)C)[C@@H]1CCO)c1ccccc1 (stereo partly drawn) | 0.33% (inactive) | -2.42%
COc1ccc(/C=C(\C#N)C(=O)Nc2cc(S(=O)(=O)N3CCOCC3)ccc2N2CCCC2)cc1 | -4.53% (inactive) | 
COc1ccc(-c2nc(-c3ccccn3)no2)cc1 | -2.71% (inactive) | 
COC(=O)c1ccccc1N(C)S(C)(=O)=O | -6.11% (inactive) | 
COc1ccccc1N1CCN(CCNC(=O)Nc2cccc(C)c2C)CC1 | -5.61% (inactive) | 
Cc1ccccc1NC(=O)c1cccc(N2C(=O)C3CCCCC3C2=O)c1 (stereo not drawn) | -9.97% (inactive) | 
